This is a sample that favours compounds with a hit; in the whole collection about 27% have one here.
CYP2C9 inh: blockers of cytochrome P450 2C9 activity – biochemical, luminescence, ADME assay, primary screen; actives 20% (n = 96,000); CYP2C9 Supersomes, luciferin-H conversion; P11712; inhibition, % at 5 µM; AID 777, 2007;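 active = blocking of liver enzyme CYP2C9 beyond about 50% at 5 µM, limit read from the data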
CYP2C19 inh: blockers of cytochrome P450 2C19 activity – biochemical, luminescence, ADME assay, primary screen; P33261; actives 21% (n = 96,000); inhibition, % at 5 µM; CYP2C19 Supersomes, luciferin-H EGE luminescence, 30 min; AID 778, 2007;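 active = CYP2C19 inhibition above a set limit at 5 µM in the primary screen, cut at about 50% in these data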;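 note: plate controls were negative control wells for no effect and 2.5 mM tranylcypromine positive control for full effect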
Target sequence (P33261 whole entry, looked up): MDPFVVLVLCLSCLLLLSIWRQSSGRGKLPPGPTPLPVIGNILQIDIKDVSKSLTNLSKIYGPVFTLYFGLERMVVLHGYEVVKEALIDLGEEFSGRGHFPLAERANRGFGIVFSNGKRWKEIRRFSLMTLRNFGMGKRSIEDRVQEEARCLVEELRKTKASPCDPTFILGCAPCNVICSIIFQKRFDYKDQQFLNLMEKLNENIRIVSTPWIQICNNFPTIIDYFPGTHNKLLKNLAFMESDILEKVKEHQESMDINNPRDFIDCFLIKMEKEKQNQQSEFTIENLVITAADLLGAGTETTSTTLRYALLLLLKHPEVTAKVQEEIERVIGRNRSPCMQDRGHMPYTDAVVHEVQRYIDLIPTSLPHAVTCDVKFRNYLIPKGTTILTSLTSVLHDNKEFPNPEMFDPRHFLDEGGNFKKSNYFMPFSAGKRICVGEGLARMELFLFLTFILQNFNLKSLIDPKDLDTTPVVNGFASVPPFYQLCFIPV
sEH activator: soluble epoxide hydrolase activators, primary screen, biochemical, human sEH. AID 717, 2007. actives 0.04% (n = 91,000). activation, % at 2 µM. purified human sEH enzymatic activity, activator screen. Bifunctional epoxide hydrolase 2 (Homo sapiens), P34913; in the data active = activation above about 37%
sEH inh: soluble epoxide hydrolase inhibitors, primary screen, biochemical, human sEH | recombinant human sEH enzymatic activity assay | inhibition, % at 2 µM | actives 0.34% (n = 91,000) | AID 707, 2007; in the data active = inhibition above about 80%
CYP2C19 act: human CYP2C19 activators, primary screen, biochemical, luminescence; AID 1025, 2008; activation factor at 5 µM; 96,000 tested, under 10 active; recombinant CYP2C19, luciferin-H EGE luminescence; stronger effect = higher value; 0 = fully inhibited enzyme, 1 = untreated enzyme; Cytochrome P450 2C19 (Homo sapiens), P33261;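 active = activation factor of at least 2 at 5 µM in the primary screen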;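 note: 0 = wells with 2.5 mM tranylcypromine and 1 = vehicle-only wells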
CYP2C9 act: human CYP2C9 activators, primary screen, biochemical, luminescence; actives 1.4% (n = 96,000); activation factor at 5 µM; recombinant CYP2C9, luciferin-H conversion; stronger effect = higher value; factor 1 = untreated enzyme, 0 = blocked;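 active = activation factor of 2 or more for CYP2C9 at a 5 µM dose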;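 note: 0 = sulfaphenazole-blocked wells and 1 = vehicle-only wells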
* = called active by the depositor; . = not tested or not shown.

SMILES	CYP2C9 inh	CYP2C19 inh	sEH activator	sEH inh	CYP2C19 act	CYP2C9 act
COc1cc(S(=O)(=O)NCC2OCCc3ccccc32)ccc1-n1cnnn1 (configuration not stated)	53*	91*	6	-8	0.1	0.5
COc1cccc(CNC(=O)C2CCCN(S(=O)(=O)c3cccc4nonc34)C2)c1 (configuration not stated)	28	11	8	-11	0.9	0.7
CCOc1ccc(OCc2ccc(C(=O)NCc3cccnc3)o2)cc1	37	43	10	-6	0.6	0.6
CCOc1ccc(NC(=O)CN(c2cc(C)cc(C)c2)S(=O)(=O)c2c(C)noc2C)cc1	.	.	0	-1	.	.
O=C1C2C(C(=O)N1Cc1cccnc1)C1C=CC2C12CC2 (configuration not stated)	-1	66*	-1	1	0.3	1
COC(=O)c1ccccc1NC(=O)CN1C(=O)C2CCCN2c2ncc(Cl)cc21 (configuration not stated)	67*	48	-2	7	0.5	0.3
O=C(COC(=O)Cc1cccs1)Nc1ccccc1	29	69*	0	-2	0.3	0.7
CSc1cccc(NC(=O)/C=C/c2ccccc2)c1	-91	55*	-18	16	0.4	1.9
COc1ccccc1-n1cnnc1SCC(=O)Nc1ncc(Cl)cc1Cl	-7	27	5	-5	0.7	1.1
CS(=O)(=O)N1CCC(C(=O)Nc2ccc(Br)cc2F)CC1	-8	-1	-1	0	1	1.1
CCN(CC)S(=O)(=O)c1ccc(Cl)c(C(=O)N2CCc3ccccc32)c1	12	24	5	-6	0.8	0.9
CCOC(=O)C(CC)Sc1nc2c(c(=O)[nH]c(=O)n2C)n1CCc1ccccc1 (configuration not stated)	78*	60*	-3	3	0.4	0.2
CC(=O)N1CCc2cc(S(=O)(=O)NC(CC(C)C)C(=O)Nc3ccc4c(c3)OCCO4)ccc21 (configuration not stated)	59*	49	.	.	0.5	0.4
O=C(c1ccccn1)c1conc1C(=O)c1ccc(Br)cc1	57*	86*	-6	8	0.1	0.4
COc1ccc(C(=O)N2CCN(c3ccccn3)CC2)cc1	20	67*	1	-3	0.3	0.8
CC(C)c1nc(SCC(=O)N2c3ccccc3CC2C)c2ccccc2n1 (configuration not stated)	99*	59*	.	.	0.4	0
COC(=O)C1(C)Nc2ccccc2C(=O)N1c1ccccc1C (configuration not stated)	19	37	-2	1	0.6	0.8
CC1CCc2cc(F)ccc2N1C(=O)C1(C)CC1(Cl)Cl (configuration not stated)	36	56*	-13	11	0.4	0.6
CCC1(CC)NC(=O)N(CC(=O)Nc2sc3c(c2C(N)=O)CCC3)C1=O	74*	39	2	-5	0.6	0.3
COc1cccc(OCc2nnc(SCC(=O)NCc3ccco3)n2CCc2ccccc2)c1	91*	88*	-5	3	0.1	0.1
Cc1cc(NCCCn2ccnc2)n2c(nc3ccccc32)c1C#N	83*	77*	-5	1	0.2	0.2
COc1ccc(CCNc2oc(COc3ccc(F)cc3)nc2C#N)cc1	70*	53*	-2	0	0.5	0.3
COc1cc(C(=O)N2CCN(S(=O)(=O)c3ccc(C)cc3)CC2)ccc1OCc1c(C)noc1C	56*	70*	.	.	0.3	0.4
Cc1cc(C(F)(F)F)nn1CC(=O)Nc1ccc(Br)c2cccnc12	.	.	-7	7	.	.
Cc1cccc(C2NC(=O)c3c(sc(C)c3C)N2)c1O (configuration not stated)	-59	-5	6	-4	1.1	1.6
SMILES	CYP2C9 inh	CYP2C19 inh	sEH activator	sEH inh	CYP2C19 act	CYP2C9 act
O=S(=O)(CCc1ccccc1)/N=C/c1cccs1	-21	-9	.	.	1.1	1.2
CCOC(=O)C1CCCN(C(=O)c2cc(Nc3ccc(OC)c(OC)c3)nc3ccccc23)C1 (configuration not stated)	75*	48	4	-5	0.5	0.3
CCc1ccc2c(c1)cc(CN(C(=S)Nc1ccccc1C)C1CC1)c1nnnn12	45	-2	.	.	1	0.5
COc1ccc(C(=O)Nc2ccccc2C(=O)NCCCn2ccnc2)cc1	100*	85*	-12	11	0.2	0
CC(C)CCNC(=O)CN(C(=O)CCC(=O)Nc1ccccn1)c1ccc2c(c1)OCCO2	.	.	18	-12	.	.
Cc1cc(=O)[nH]c(N2CCc3ccccc3C2)n1	-13	28	5	-2	0.7	1.1
Cc1sc2ncnc(N3CCN(CCOc4ccc(Cl)cc4)CC3)c2c1C	99*	97*	-2	0	0	0
CN1/C(=C\C(=O)COc2ccc3c(c2)OCO3)C(C)(C)c2ccccc21	87*	24	-2	1	0.8	0.1
CC1CN(C2CCN(S(=O)(=O)c3ccc4ccccc4c3)CC2)CC(C)O1 (configuration not stated)	-61	11	.	.	0.9	1.6
O=S(=O)(NCC(c1cccnc1)N1CCN(c2ccccc2F)CC1)c1cccs1 (configuration not stated)	66*	86*	15	-17	0.1	0.3
COc1cccc(C(=O)N2CCN(S(C)(=O)=O)CC2)c1	9	28	-6	4	0.7	0.9
Cc1ccc(C)c(C(=O)CCC(=O)Nc2cccnc2)c1	-23	48	14	-15	0.5	1.2
COc1cccc(C(=O)Nc2ccc(Cl)c(C(F)(F)F)c2)c1	62*	35	-56	58	0.7	0.4
CNS(=O)(=O)c1cccc(C(=O)OC2CCCCC2=O)c1 (configuration not stated)	-12	29	23	-23	0.7	1.1
COC(=O)c1ccc2c(=O)sc(N3CCC(C(N)=O)CC3)nc2c1	25	6	4	-2	0.9	0.8
Cn1c(NC(=O)c2ccccc2NC(=O)C(C)(C)C)nc2ccccc21	8	-14	12	-12	1.1	0.9
CCC(CC)NC(=O)COC(=O)c1cccc(C)c1O	-12	16	15	-17	0.8	1.1
O=C1N=C(N2CCOCC2)S/C1=C1\C(=O)N(Cc2ccccc2)c2ccc(Br)cc21	62*	30	.	.	0.7	0.4
O=C(NC(NCC1CCCO1)C(Cl)(Cl)Cl)c1cccc2ccccc12 (configuration not stated)	30	8	32	-28	0.9	0.7
C=C(C)CSC1=C(C#N)C(c2ccccc2Cl)CC(=O)N1 (configuration not stated)	70*	58*	-6	6	0.4	0.3
N#Cc1cc2c(nc1SCc1ccccc1)CCCCC2	16	14	25	-21	0.9	0.8
COc1ccc(C(C)=O)cc1CSc1nnc(-c2ccc(Cl)cc2)n1-c1ccccc1	45	50*	-9	8	0.5	0.5

From PubChem
